Values joined by “and” are separate entries in the source; they are usually repeats but may differ in a detail not shown here. Identical values can stand only once. Records with an inconclusive call do not appear. Active and inactive are the calls of the source. Unless noted, the call rests on the fitted dose curve; in most records, active means well fitted curve in the direction sought with a large enough effect; inconclusive means small, poorly fitted or top-dose-only effect, or another doubt; inactive means no such curve, though single readings can be large; an effect the other way counts as inactive or inconclusive.
Columns and labels:
[1] = molecular target: Cellular tumor antigen p53 (Homo sapiens) (UniProt P04637); experiment: Primary qHTS for small molecule compounds that upregulate eGFP-tagged delta133p53alpha (in N-terminal) cells. (AID 2060322); settings: NCI-H358 eGFP-delta133p53alpha fluorescence, 24 h; activation: active compounds read high; further: nearly all actives have a fitted effect of over 75% in size; further: potency means the concentration at half of the fitted maximal effect;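 on activation: cells pre-induced with doxycycline then dosed without doxycycline; series mostly up to about 56 µM; 0% = DMSO vehicle and 100% = reference activator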
Summary of the method: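 NCI-H358 cells pre-induced 24 h with 10 ng/ml doxycycline for eGFP-delta133p53alpha, plated dox-free and exposed 24 h at 37C to titrated compounds. Fixed, Hoechst-stained; gated GFP peak intensity by laser scanning cytometry, normalized to DMSO (0%) and 57.5 uM 5-azacytidine (100%).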

[2] = molecular target: Aldehyde dehydrogenase, mitochondrial (Homo sapiens) (UniProt P05091); experiment: qHTS for Inhibitors of the Aldehyde Dehydrogenase Family (ALDH2) Validation screens (AID 2061302; active means well fitted inhibition curve with a large enough effect; title and protocol of this record describe different tests;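 further: plate controls were DMSO vehicle for no effect and maximal DPI positive control response for full effect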)
[3] = molecular target: Retinaldehyde dehydrogenase 3 (Homo sapiens) (UniProt P47895); experiment: qHTS for Inhibitors of the Aldehyde Dehydrogenase Family (ALDH1A3) Validation screen (AID 2061312); further: on the % scale 0 is the no-effect control and ±100 the full control effect; nearly all actives have a fitted effect of over 45% in size
[4] = molecular target: Aldehyde dehydrogenase, mitochondrial (Homo sapiens) (UniProt P05091); experiment: qHTS for Inhibitors of the Aldehyde Dehydrogenase Family (ALDH2) Confirmatory screens (AID 2061303; active means well fitted inhibition curve with a large enough effect; title and protocol of this record describe different tests; further: on the % scale 0 is the no-effect control and ±100 the full control effect; nearly all actives have a fitted effect of over 45% in size)
[5] = molecular target: Aldehyde dehydrogenase, mitochondrial (Homo sapiens) (UniProt P05091); experiment: qHTS for Inhibitors of the Aldehyde Dehydrogenase Family (ALDH2) Primary screen (AID 2061308);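 further: plate controls were vehicle for no effect and reference inhibitor for full effect; nearly all actives have a fitted effect of over 55% in size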
[6] = molecular target: Retinaldehyde dehydrogenase 3 (Homo sapiens) (UniProt P47895); experiment: qHTS for Inhibitors of the Aldehyde Dehydrogenase Family (ALDH1A3) Confirmatory screens (AID 2061311); further: nearly all actives have a fitted effect of over 60% in size; further: potency means the concentration at half of the fitted maximal effect
[7] = molecular target: Retinal dehydrogenase 2 (Homo sapiens) (UniProt O94788); experiment: qHTS for Inhibitors of the Aldehyde Dehydrogenase Family (ALDH1A2) Confirmation screens (AID 2061314); further: nearly all actives have a fitted effect of over 65% in size; further: potency means the concentration at half of the fitted maximal effect
[8] = molecular target: Retinaldehyde dehydrogenase 3 (Homo sapiens) (UniProt P47895); experiment: qHTS for Inhibitors of the Aldehyde Dehydrogenase Family (ALDH1A3) Primary screen (AID 2061315);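 further: plate controls were DMSO vehicle for no effect and reference inhibitor for full effect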
[9] = molecular target: Aldehyde dehydrogenase 1A1 (Homo sapiens) (UniProt P00352); experiment: qHTS for Inhibitors of the Aldehyde Dehydrogenase Family (ALDH1A1) Confirmatory screens (AID 2061316); further: nearly all actives have a fitted effect of over 65% in size
[10] = qHTS for Inhibitors of the Aldehyde Dehydrogenase Family (ALDH1A2, ALDH1A3, ALDH2, ALDH3A1) (AID 2061307); further: on the % scale 0 is the no-effect control and ±100 the full control effect; nearly all actives have a fitted effect of over 50% in size
[11] = BET inhibitor-based combinations targeting novel dependencies in MECOM-rearranged (r) AML: OCI-AML3 cell line (AID 2202232); settings: Potency: OCI-AML3 viability; further: potency means the concentration at half of the fitted maximal effect; nearly all actives have a fitted effect of over 35% in size
Summary of the method: (§1)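 AML cell lines seeded at 500 cells/well, treated with 11-point dose curves for 48 h. Viability by CellTiter-Glo luminescence, normalised to DMSO and empty wells; activity expressed as AUC and per-cell-line Z-transformed AUC.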

[12] = BET inhibitor-based combinations targeting novel dependencies in MECOM-rearranged (r) AML: MV-4-11 cell line (AID 2202233); further: potency means the concentration at half of the fitted maximal effect; nearly all actives have a fitted effect of over 45% in size
Summary of the method: (§2)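 Cells at 500/well were exposed for 48 hr to MIPE v5.0 drugs as 11-point dose curves. Viability was read by CellTiter-Glo luminescence and normalized to DMSO and empty-well controls. Activity was expressed as AUC and per-cell-line Z-AUC.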

[13] = BET inhibitor-based combinations targeting novel dependencies in MECOM-rearranged (r) AML: HNT-34 cell line (AID 2202234); further: potency means the concentration at half of the fitted maximal effect; nearly all actives have a fitted effect of over 35% in size
Summary of the method: as §2

[14] = BET inhibitor-based combinations targeting novel dependencies in MECOM-rearranged (r) AML: AML-191 cell line (AID 2202236; further: potency means the concentration at half of the fitted maximal effect; nearly all actives have a fitted effect of over 35% in size)
Summary of the method: as §1

[15] = BET inhibitor-based combinations targeting novel dependencies in MECOM-rearranged (r) AML: AML-194 cell line (AID 2202237; further: potency means the concentration at half of the fitted maximal effect; nearly all actives have a fitted effect of over 40% in size)
Summary of the method: as §1

[16] = BET inhibitor-based combinations targeting novel dependencies in MECOM-rearranged (r) AML: UCSD-AML1 cell line (AID 2202235); further: potency means the concentration at half of the fitted maximal effect; nearly all actives have a fitted effect of over 40% in size
Summary of the method: as §2

Chain of Cellular tumor antigen p53 (Homo sapiens) (P04637 whole entry, looked up): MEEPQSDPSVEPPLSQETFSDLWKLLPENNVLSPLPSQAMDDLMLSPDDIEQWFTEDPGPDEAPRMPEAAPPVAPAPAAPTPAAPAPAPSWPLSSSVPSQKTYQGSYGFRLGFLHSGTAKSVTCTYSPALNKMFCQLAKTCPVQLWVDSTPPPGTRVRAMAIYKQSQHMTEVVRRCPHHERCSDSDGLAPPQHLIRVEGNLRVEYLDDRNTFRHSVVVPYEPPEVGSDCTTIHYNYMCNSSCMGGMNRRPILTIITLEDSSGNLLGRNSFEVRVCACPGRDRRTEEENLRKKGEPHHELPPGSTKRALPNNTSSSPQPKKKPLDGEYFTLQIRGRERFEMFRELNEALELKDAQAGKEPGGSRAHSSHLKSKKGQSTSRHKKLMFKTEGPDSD

C=CCNc1ncnc2ccc(Br)cc12
inactive: activation [1] -43.6% | Potency [2] | Potency [3]

N#C/C(=C\c1ccc(-c2cc(Cl)ccc2Cl)o1)C(=O)Nc1cccc2ncccc12
inactive: activation [1] -37.8% | Potency [2]

C#CC(N)CCC(=O)O (stereo not drawn)
inactive: activation [1] -41.5% | Potency [2] | Potency [3]

Brc1cc2c(cc1[C@H]1Nc3ccccc3[C@H]3C=CC[C@H]31)OCO2
inactive: activation [1] -5.37% | Potency [2] | Potency [3]

O=c1cc(-c2ccc(O)cc2)oc2cc(O)cc(O)c12
inactive: activation [1] -19.8% and -40.1% | Potency [2] | Potency [3]

O=C1NCN(c2ccccc2)C12CCN(CCCC(c1ccc(F)cc1)c1ccc(F)cc1)CC2
inactive: activation [1] -12.6% and -53.2% | Potency [2] | Potency [3]

CN1CCN(C2Cc3ccccc3Sc3ccc(Cl)cc32)CC1 (stereo not drawn)
inactive: activation [1] -14.1% | Potency [2] | Potency [3]

CN(C)c1cc2c(Nc3ccc4c(cnn4Cc4ccccc4)c3)ncnc2cn1
active: Potency [6] 10 µM | Potency [7] 0.283 µM
inactive: activation [1] -35.7% | Potency [2] | Potency [4] | Potency [5] | Potency [3] | Potency [8] | Potency [9]

COC(=O)C1=C(C)NC(C)=C(C(=O)OC)C1c1cccc(NC(=O)NCCCN2CCC(c3cccc(OC)c3)CC2)c1
active: Potency [1] 21.3 µM
inactive: Potency [2] | Potency [5] | Potency [3] | Potency [8]

O=c1[nH]ccc2c(O)cccc12
inactive: activation [1] -33.7% | Potency [2] | Potency [3]

NC/C=C\C(=O)O
inactive: activation [1] 28.9% | Potency [2] | Potency [3]

O=C(O)C1CCCNC1 (stereo not drawn)
inactive: activation [1] -25.6% | Potency [2] | Potency [3]

COc1cc(OC)cc(-c2cc3cnc(N)nc3nc2NC(=O)NC(C)(C)C)c1
inactive: activation [1] 5.06% | Potency [2] | Potency [3]

CC(C)(C)c1ccc(C(=O)CCCN2CCC(OC(c3ccccc3)c3ccccc3)CC2)cc1
inactive: activation [1] -44.6% | Potency [2] | Potency [3]

O=C(c1ccc2c(c1)OCCO2)N1CCCCC1
inactive: activation [1] 8.27% | Potency [2] | Potency [3]

CCOC(=O)CSc1nc2c(sc3ccccc32)c(=O)n1CCCN1CCCC1
inactive: activation [1] 2.86% | Potency [2] | Potency [5] | Potency [3] | Potency [8]

COC1=C(OC)C(=O)c2ccccc2C1=O
inactive: activation [1] -31% | Potency [2] | Potency [4] | Potency [10]
active: Potency [6] 0.712 µM | Potency [7] 2.52 µM

CC(=O)c1ccc2c(c1)N(CCCN(C)C)c1ccccc1S2
inactive: activation [1] 3.95% and -33.1% | Potency [2] | Potency [3]

CC[C@@H]1Cc2cc(O)ccc2C2=C1c1ccc(O)cc1C[C@H]2CC
inactive: activation [1] -56% | Potency [2] | Potency [3]

CNCCCC12CCC(c3ccccc31)c1ccccc12
inactive: activation [1] -7.08% and 22.3% and 47.4% | Potency [2] | Potency [5] | Potency [3] | Potency [8]
active: Potency [11] 18.6 µM | Potency [12] 29.5 µM | Potency [13] 23.5 µM | Potency [14] 23.5 µM | Potency [15] 26.3 µM

COC(=O)C1=C(C)NC(C)=C([N+](=O)[O-])C1c1ccccc1C(F)(F)F (stereo not drawn)
inactive: activation [1] -39.9% | Potency [2] | Potency [3]

COc1cc2ncnc(Nc3cccc(Cl)c3)c2cc1OC
active: Potency [12] 8.33 µM | Potency [16] 18.6 µM
inactive: activation [1] 23.2% and -41% | Potency [2] | Potency [5] | Potency [3] | Potency [8]

C(=C\c1ccccc1)/CN1CCN(C(c2ccccc2)c2ccccc2)CC1
inactive: activation [1] -1.67% and -21% | Potency [2] | Potency [3]

CC[C@H]1OC(=O)[C@H](C)[C@@H](O[C@H]2C[C@@](C)(OC)[C@@H](O)[C@H](C)O2)[C@H](C)[C@@H](O[C@@H]2O[C@H](C)C[C@H](NC)[C@H]2O)[C@](C)(O)C[C@@H](C)CN(C)[C@H](C)[C@@H](O)[C@]1(C)O
inactive: activation [1] -4.2% | Potency [2] | Potency [3]

CC/C=C\[C@H](O)[C@H](O)C1=C(C)C(=O)[C@]2(O1)C(=O)N[C@@](O)(C(=O)c1ccccc1)[C@@H]2O
inactive: activation [1] -14.5% | Potency [4] | Potency [10] | Potency [5] | Potency [6] | Potency [7] | Potency [8]

CCC(=O)c1cc(-c2ccc(Cl)cc2)n(-c2ccc(S(N)(=O)=O)cc2)c1C
inactive: activation [1] 0.955% | Potency [4] | Potency [10] | Potency [5] | Potency [6] | Potency [3] | Potency [8] | Potency [9]

N[C@@]1(C(=O)O)CC[C@H]2[C@H](C(=O)O)[C@H]21
inactive: activation [1] -12.3% | Potency [4] | Potency [10] | Potency [5] | Potency [6] | Potency [7] | Potency [8] | Potency [9]
